# Measurements taken from PubChem BioAssay AID1159580 (chemical genetic matrix, 2015).
# About 2,000 (36%) of roughly 5,500 compounds were called active. Another 18% or so got no clear call; they are omitted. The list shows a part of the results. Values without a mark were called inactive. Rule as the data show it: active = normalized growth mostly below about 0.91 (no sharp cut-off); inconclusive = no clear call, values can overlap the other calls; inactive = mostly above about 0.92.
# Test: chemical genetic growth profiling, strain panel (AID 1159580);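 also: tested at 20 µM; growth read once vehicle control cultures reached saturation at 30 °C; 1 = growth at the plate median or of vehicle wells; lower values mean less growth of the strain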
# Details: S. cerevisiae deletion strains, growth OD
# [1] = locus YDL101C, strain DUN1, stronger effect = lower value
# [2] = locus YHR030C, strain SLT2, stronger effect = lower value
# [3] = locus YAR019C, strain CDC15, stronger effect = lower value
# [4] = locus YBL105C, strain PKC1, stronger effect = lower value
# [5] = locus YBR135W, strain CKS1, stronger effect = lower value
# [6] = locus YBR136W, strain MEC1, stronger effect = lower value
# [7] = locus YBR160W, strain CDC28, stronger effect = lower value
# [8] = locus YDL017W, strain CDC7, stronger effect = lower value
# [9] = locus YDL028C, strain MPS1, stronger effect = lower value
# [10] = locus YDL108W, strain KIN28, stronger effect = lower value
# [11] = locus YDL132W, strain cdc53, stronger effect = lower value
# [12] = locus YDL214C, strain PRR2, stronger effect = lower value
# [13] = locus YDR052C, strain DBF4, stronger effect = lower value
# [14] = locus YDR054C, strain cdc34, stronger effect = lower value
# [15] = locus YDR226W, strain ADK1, stronger effect = lower value
# [16] = locus YDR477W, strain SNF1, stronger effect = lower value
# [17] = locus YER123W, strain YCK3, stronger effect = lower value
# [18] = locus YER133W, strain GLC7, stronger effect = lower value
# [19] = locus YFL009W, strain cdc4, stronger effect = lower value
# [20] = locus YFL029C, strain CAK1, stronger effect = lower value
# [21] = locus YFR003C, strain YPI1, stronger effect = lower value
# [22] = locus YFR019W, strain FAB1, stronger effect = lower value
# [23] = locus YFR028C, strain CDC14, stronger effect = lower value
# [24] = locus YGR040W, strain KSS1, stronger effect = lower value
# [25] = locus YGR052W, strain FMP48, stronger effect = lower value
# [26] = locus YGR092W, strain DBF2, stronger effect = lower value
# [27] = locus YHR079C, strain IRE1, stronger effect = lower value
# [28] = locus YHR082C, strain KSP1, stronger effect = lower value
# [29] = locus YHR205W, strain SCH9, stronger effect = lower value
# [30] = locus YIL147C, strain SLN1, stronger effect = lower value
# [31] = locus YJL095W, strain BCK1, stronger effect = lower value
# [32] = locus YJL128C, strain PBS2, stronger effect = lower value
# [33] = locus YJL157C, strain FAR1, stronger effect = lower value
# [34] = locus YJR016C, strain ILV3, stronger effect = lower value
# [35] = locus YJR066W, strain TOR1 (second series), stronger effect = lower value
# [36] = locus YJR066W, strain TOR1, stronger effect = lower value
# [37] = locus YKL048C, strain ELM1, stronger effect = lower value
# [38] = locus YKL067W, strain YNK1, stronger effect = lower value
# [39] = locus YKL101W, strain HSL1, stronger effect = lower value
# [40] = locus YKL193C, strain SDS22, stronger effect = lower value
# [41] = locus YKL203C, strain TOR2, stronger effect = lower value
# [42] = locus YLR113W, strain HOG1, stronger effect = lower value
# [43] = locus YLR133W, strain CKI1, stronger effect = lower value
# [44] = locus YLR403W, strain SFP1, stronger effect = lower value
# [45] = locus YML070W, strain DAK1, stronger effect = lower value
# [46] = locus YMR001C, strain CDC5, stronger effect = lower value
# [47] = locus YMR205C, strain PFK2 (second series), stronger effect = lower value
# [48] = locus YMR277W, strain FCP1, stronger effect = lower value
# [49] = locus YNL006W, strain LST8, stronger effect = lower value
# [50] = locus YNL020C, strain ARK1, stronger effect = lower value
# [51] = locus YNL161W, strain CBK1, stronger effect = lower value
# [52] = locus YNL183C, strain NPR1, stronger effect = lower value
# [53] = locus YNL207W, strain RIO2, stronger effect = lower value
# [54] = locus YNL222W, strain SSU72, stronger effect = lower value
# [55] = locus YNL307C, strain MCK1 (second series), stronger effect = lower value
# [56] = locus YOL078W, strain AVO1, stronger effect = lower value
# [57] = locus YOL136C, strain PFK27, stronger effect = lower value
# [58] = locus YOR061W, strain CKA2, stronger effect = lower value
# [59] = locus YOR119C, strain RIO1, stronger effect = lower value
# [60] = locus YOR231W, strain MKK1, stronger effect = lower value
# [61] = locus YOR329C, strain SCD5, stronger effect = lower value
# [62] = locus YPL031C, strain PHO85, stronger effect = lower value
# [63] = locus YPL153C, strain RAD53, stronger effect = lower value
# [64] = locus YPL209C, strain IPL1, stronger effect = lower value
# [65] = locus YPL256C, strain CLN2, stronger effect = lower value
# [66] = locus YPR025C, strain CCL1, stronger effect = lower value
# [67] = locus YPR106W, strain ISR1, stronger effect = lower value
# [68] = locus YPR111W, strain DBF20, stronger effect = lower value
# [69] = strain NNK1, stronger effect = lower value
# [70] = strain TSCII, stronger effect = lower value
smiles,measurement,setting,value
O=C(NNC(=S)Nc1ccc(F)cc1)c1ccccc1Cl,normalized growth,"locus YAL013W, strain DEP1, stronger effect = lower value",0.987
same,normalized growth,"locus YBR229C, strain ROT2, stronger effect = lower value",1
same,normalized growth,"locus YCL061C, strain MRC1, stronger effect = lower value",1
same,normalized growth,[1],1.04
same,normalized growth,"locus YDL134C, strain PPH21, stronger effect = lower value",0.976
same,normalized growth,"locus YDR150W, strain NUM1, stronger effect = lower value",0.987
same,normalized growth,"locus YEL061C, strain CIN8, stronger effect = lower value",0.958
same,normalized growth,"locus YGR078C, strain PAC10, stronger effect = lower value",0.972
same,normalized growth,"locus YGR229C, strain SMI1, stronger effect = lower value",0.97
same,normalized growth,[2],0.948
same,normalized growth,"locus YHR087W, strain rtc3, stronger effect = lower value",0.977
same,normalized growth,"locus YJR043C, strain POL32, stronger effect = lower value",1.01
same,normalized growth,"locus YJR075W, strain HOC1, stronger effect = lower value",1.01
same,normalized growth,"locus YKL190W, strain CNB1, stronger effect = lower value",0.966
same,normalized growth,"locus YLR039C, strain RIC1, stronger effect = lower value",0.933
same,normalized growth,"locus YLR058C, strain SHM2 (second series), stronger effect = lower value",0.98
same,normalized growth,"locus YLR085C, strain ARP6, stronger effect = lower value",0.897
same,normalized growth,"locus YLR262C, strain YPT6, stronger effect = lower value",0.963
same,normalized growth,"locus YML094W, strain GIM5, stronger effect = lower value",0.96
same,normalized growth,"locus YMR219W, strain ESC1, stronger effect = lower value",1.01
same,normalized growth,"locus YMR263W, strain SAP30, stronger effect = lower value",0.977
same,normalized growth,"locus YNL128W, strain TEP1, stronger effect = lower value",0.971
same,normalized growth,"locus YNL153C, strain GIM3, stronger effect = lower value",1.01
same,normalized growth,"locus YNL298W, strain CLA4 (second series), stronger effect = lower value",0.923
same,normalized growth,"locus YNL322C, strain KRE1, stronger effect = lower value",0.997
same,normalized growth,"locus YNR030W, strain Alg12, stronger effect = lower value",0.94
same,normalized growth,"locus YOL006C, strain TOP1, stronger effect = lower value",0.629 (active)
same,normalized growth,"locus YPL055C, strain LGE1, stronger effect = lower value",0.921
same,normalized growth,"locus YPL241C, strain CIN2, stronger effect = lower value",1.01
same,normalized growth,"locus YPR135W, strain CTF4, stronger effect = lower value",0.982
N#CCC(=O)NNC(=S)Nc1ccc(Cl)c(Cl)c1,normalized growth,[3],0.991
same,normalized growth,[4],0.985
same,normalized growth,[5],0.981
same,normalized growth,[6],0.983
same,normalized growth,[7],0.991
same,normalized growth,[8],0.987
same,normalized growth,[9],0.986
same,normalized growth,[1],0.981
same,normalized growth,[10],0.98
same,normalized growth,[11],0.974
same,normalized growth,[12],0.938
same,normalized growth,[13],0.988
same,normalized growth,[14],0.98
same,normalized growth,[15],0.982
same,normalized growth,[16],0.929
same,normalized growth,[17],0.895
same,normalized growth,[18],0.92
same,normalized growth,[19],0.98
same,normalized growth,[20],0.989
same,normalized growth,[21],0.979
same,normalized growth,[22],0.969
same,normalized growth,[23],0.979
same,normalized growth,[24],0.93
same,normalized growth,[25],0.955
same,normalized growth,[26],0.965
same,normalized growth,[2],0.931
same,normalized growth,[27],0.965
same,normalized growth,[28],1.04
same,normalized growth,[29],0.96
same,normalized growth,[30],0.986
same,normalized growth,[31],0.932
same,normalized growth,[32],0.943
same,normalized growth,[33],0.931
same,normalized growth,[34],0.978
same,normalized growth,[35],0.913
same,normalized growth,[36],1.07
same,normalized growth,[37],0.97
same,normalized growth,[38],0.936
same,normalized growth,[39],0.942
same,normalized growth,[40],0.975
same,normalized growth,[41],1.01
same,normalized growth,[42],0.881
same,normalized growth,[43],0.96
same,normalized growth,[44],0.963
same,normalized growth,[45],0.93
same,normalized growth,[46],0.979
same,normalized growth,[47],0.942
same,normalized growth,[48],0.982
same,normalized growth,[49],0.984
same,normalized growth,[50],0.964
same,normalized growth,[51],0.981
same,normalized growth,[52],1.04
same,normalized growth,[53],0.978
same,normalized growth,[54],0.984
same,normalized growth,[55],0.962
same,normalized growth,[56],0.975
same,normalized growth,[57],0.95
same,normalized growth,[58],0.95
same,normalized growth,[59],0.988
same,normalized growth,[60],0.975
same,normalized growth,[61],0.985
same,normalized growth,[62],0.916
same,normalized growth,[63],0.916
same,normalized growth,"locus YPL204W, strain HRR25, stronger effect = lower value",0.917
same,normalized growth,[64],0.987
same,normalized growth,[65],0.956
same,normalized growth,[66],0.988
same,normalized growth,[67],0.975
same,normalized growth,[68],0.976
same,normalized growth,[69],0.988
same,normalized growth,[70],0.983
O=C(c1ccccc1)c1cc(Cl)ccc1NC(=S)Nc1ccc(F)cc1,normalized growth,[3],0.984
same,normalized growth,[4],0.992
same,normalized growth,[5],0.99
same,normalized growth,[6],0.987
same,normalized growth,[7],0.998
same,normalized growth,[8],0.996
same,normalized growth,[9],0.994
same,normalized growth,[1],0.996
same,normalized growth,[10],0.985
same,normalized growth,[11],0.992
same,normalized growth,[12],0.968
same,normalized growth,[13],0.994
same,normalized growth,[14],0.994
same,normalized growth,[15],0.993
same,normalized growth,[16],0.982
same,normalized growth,[17],0.95
same,normalized growth,[18],0.977
same,normalized growth,[19],0.986
same,normalized growth,[20],0.987
same,normalized growth,[21],0.988
same,normalized growth,[22],0.945
same,normalized growth,[23],0.991
same,normalized growth,[24],0.967
same,normalized growth,[25],1.02
same,normalized growth,[26],0.989
same,normalized growth,[2],0.97
same,normalized growth,[27],0.997
same,normalized growth,[28],1.12
same,normalized growth,[29],0.988
same,normalized growth,[30],0.994
same,normalized growth,[31],0.988
same,normalized growth,[32],0.947
same,normalized growth,[33],0.962
same,normalized growth,[34],0.988
same,normalized growth,[35],0.937
same,normalized growth,[36],1.05
same,normalized growth,[37],0.99
same,normalized growth,[38],0.968
same,normalized growth,[39],0.971
same,normalized growth,[40],0.991
same,normalized growth,[41],1
same,normalized growth,[42],0.858 (active)
same,normalized growth,[43],0.983
same,normalized growth,[44],0.974
same,normalized growth,[45],0.978
same,normalized growth,[46],0.995
same,normalized growth,[47],0.977
same,normalized growth,[48],0.976
same,normalized growth,[49],0.992
same,normalized growth,[50],0.983
same,normalized growth,[51],0.992
same,normalized growth,[52],1.02
same,normalized growth,[53],0.992
same,normalized growth,[54],0.987
same,normalized growth,[55],0.968
same,normalized growth,[56],0.999
same,normalized growth,[57],0.969
same,normalized growth,[58],0.973
same,normalized growth,[59],1.05
same,normalized growth,[60],0.994
same,normalized growth,[61],0.993
same,normalized growth,[62],0.969
same,normalized growth,[63],0.988
same,normalized growth,[64],0.993
same,normalized growth,[65],0.985
same,normalized growth,[66],0.99
same,normalized growth,[67],0.997
same,normalized growth,[68],0.963
same,normalized growth,[69],0.995
same,normalized growth,[70],0.991
